Screening data as filed in PubChem.
The list is not random: actives were taken first. Their share in the collection is about 21%.
Pf growth 96h: P. falciparum growth inhibition at 96 hour, primary screen for plastid delayed-death inhibitors; P. falciparum luciferase reporter growth, 96 h; Potency, µM (highest dose often 28.7 µM), actives largely listed as inhibitors; actives 6.9% (n = 320,000); AID 504834
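Two-generation exposure (96 h) targets delayed-death phenotype. Reporter parasites carrying integrated firefly luciferase, in red cells at 2% hematocrit and 0.05% parasitemia final, kept at 37 C, 5% CO2; luminescence loss indicates inhibition.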
Pf growth 48h: P. falciparum growth inhibition at 48 hours (one generation). P. falciparum luciferase growth in erythrocytes, 48 h. Potency, µM (highest dose often 28.7 µM), hits mostly inhibitors. actives 5.9% (n = 310,000). AID 504832
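Firefly luciferase activity from engineered P. falciparum reports growth; inhibitors lower the luminescent signal. Cultures contained 2% hematocrit erythrocytes at 0.1% final parasitemia.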
CHX counter: counter-screen hit for Shiga toxin inhibitors, cycloheximide | cell reporter, cycloheximide protein synthesis inhibition counterscreen | max response, % | actives 12% (n = 300,000); in the data active = max response mostly above about 13%, no sharp cut-off; inactive = mostly below about 14%; also: read at 38.3 µM for the half of the compounds with a filed dose
NS1 function inh: blocks influenza NS1 protein function; AID 2326; Potency, µM (doses to about 46.1 µM); actives 0.4% (n = 270,000); calls by dose curve; also: actives are rising curves; nearly all actives have a fitted effect of over 50% in size
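OD600 was taken as the measure of yeast growth restored by compound in an NS1-expressing S. cerevisiae strain. Cells had been washed out of glucose medium and diluted 1:100 into galactose -URA medium, pH 6.0.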
Shiga toxin inh: blocks Shiga toxin action in Vero cells; Vero cells, Shiga toxin protein synthesis inhibition reporter; inhibition, % at 38.7 µM; actives 9.2% (n = 290,000); in the data active = inhibition mostly above about 28%, no sharp cut-off; inactive = mostly below about 43%
Each line names hits and unclear results; the compound was inactive in the other large screens. Unless noted, calls follow the shape of the dose curve; as a rule, active = well fitted inhibition curve with a large enough effect; inconclusive = small, poorly fitted or top-dose-only effect, or another doubt; inactive = no such curve, though single readings can be large or run the other way.

O=C(NNC(=O)c1ccccc1Br)c1ccncc1	Pf growth 96h 10.4µM
C/C(CC(=O)Nc1ccccn1)=N\NC(=O)c1cnccn1	CHX counter 44, Shiga toxin inh 79
Cc1ccc(-c2nn(CC(=O)N3CCOCC3)c(=O)c3ccccc23)cc1S(=O)(=O)N(C)C	Pf growth 48h inconclusive
CCOC(=O)c1[nH]nc(N)c1NC(=O)c1ccc(Cl)cc1Cl	CHX counter 27
COc1ccc(-c2nnc(SCC(=O)/C(C#N)=C(\C)N)o2)cc1	CHX counter 38.1, Shiga toxin inh 107.1
O=C(COc1ccccc1)NCC(=O)N/N=C/c1ccco1	NS1 function inh inconclusive
CSCC[C@H](NC(=O)Cc1c(C)c2cc3c4c(oc3cc2oc1=O)CCCC4)C(=O)O	none
CCC1SC(N)=NC1=O (centres undefined)	none (no result: Pf growth 96h)
CC(Oc1ccccc1)C(=O)NNC(=O)c1ccccn1 (centres undefined)	Pf growth 96h inconclusive, Pf growth 48h 9.3µM
CCOc1ccc(Cc2n[nH]c(=S)n2N)cc1	none
O=C(COC(=O)c1ccccc1Nc1ccccc1)NCc1ccccc1Cl	Pf growth 96h 13µM
C/C(=C\C(=O)c1ccc(Br)cc1)NCc1ccc(C)cc1	none (no result: Pf growth 48h)
CCOc1cc(C(C(=O)NCC2CCCO2)N(C(=O)Cn2nnc3ccccc32)c2ccc(OC)c(OC)c2)ccc1O (centres undefined)	Pf growth 96h inconclusive
CCc1ccc(OCC(=O)N/N=C(\C)c2ccc(-n3ccnc3)cc2)cc1	Pf growth 96h inconclusive, Pf growth 48h inconclusive, CHX counter 16, Shiga toxin inh 51
Cc1ccc2c(c1)c(=O)c1c3n2CCN(C(=O)CCl)C3CC1 (centres undefined)	Pf growth 96h 5.22µM (no result: Pf growth 48h)
COc1ccc(Nc2nnc(SC(C(=O)Nc3ccc(OC)c(Cl)c3)c3ccccc3)s2)cc1 (centres undefined)	Pf growth 96h 9.3µM, Pf growth 48h inconclusive
CCn1c(SCc2ccc(F)cc2)nc2ccccc2c1=O	none
Cn1c(N)c(C(=O)CSc2nc3ccccc3[nH]2)c(=O)n(C)c1=O	NS1 function inh inconclusive
Cc1nc(=O)c(-c2ccccc2)c(C)n1-c1ccc(S(N)(=O)=O)cc1	none (no result: Pf growth 96h)
Oc1ccc(COC2CCCC2)c2cccnc12	Pf growth 96h 8.28µM, Pf growth 48h 1.31µM (no result: CHX counter, NS1 function inh, Shiga toxin inh)
O=C(COc1ccc(S(=O)(=O)N2CCCC2)cc1)Nc1ccc2c(c1)OCCO2	Pf growth 48h inconclusive, CHX counter 24.1, Shiga toxin inh 44.3
Cc1ccc(C2(COC(=O)C(C)C)CO2)c(OC(=O)C(C)C)c1 (centres undefined)	CHX counter 10
CC(Cc1ccsc1)NC(=O)CCc1nnc(COc2ccccc2)o1 (centres undefined)	CHX counter 19
c1coc(CNc2nc(N3CCCCC3)nc3ccccc23)c1	Pf growth 48h 6.6µM, NS1 function inh inconclusive (no result: Pf growth 96h)
COc1ccccc1/C=N/NC(=O)c1ccccc1Cl	none (no result: NS1 function inh)
C=CCc1cccc(/C=N/NC(=O)C(C)Nc2ccc(C)cc2)c1O (centres undefined)	Pf growth 96h 12µM, Pf growth 48h inconclusive
O=C(COC(=O)c1cccnc1Cl)NCc1cccs1	CHX counter 37 (no result: NS1 function inh)
COc1ccc(CCNC(=O)C2CC(c3ccccc3[N+](=O)[O-])=NO2)cc1 (centres undefined)	CHX counter 49
O=C(Cn1nc(C(=O)O)c2ccccc2c1=O)Nc1ccccc1C(F)(F)F	none
Cc1cc(/C=N/NC(=O)c2ccccc2F)c(C)n1-c1ccccc1	CHX counter 25, Shiga toxin inh 67 (no result: NS1 function inh)
O=C1c2ccccc2NC(c2ccncc2)N1c1ccccn1 (centres undefined)	none (no result: Pf growth 96h)
CCOC(=O)c1c(C)sc(Sc2ccc(Cl)cc2[N+](=O)[O-])c1OC	Pf growth 48h 3.7µM (no result: Pf growth 96h)
COc1ccc2[nH]c(=O)c(CN(Cc3ccco3)C(c3nnnn3Cc3ccccc3)C(C)C)cc2c1 (centres undefined)	Pf growth 96h 3.3µM (no result: Pf growth 48h)
CCC12CN3CC(CC)(CN(C1)C3c1ccc(OC(C)C)cc1)C2=O (centres undefined)	Pf growth 96h 4.7µM, Pf growth 48h inconclusive
COc1cc(NC2c3ccccc3C(=O)N2c2ccc(C)cn2)cc(OC)c1OC (centres undefined)	Pf growth 48h inconclusive, CHX counter 48.2, Shiga toxin inh 117.7
NC(=O)CSc1cn(Cc2ccccc2)c2ccccc12	none (no result: NS1 function inh)
